# Laboratory results: PubChem BioAssay (Tox21)
# Values joined by “and” are separate entries in the source; they are usually repeats but may differ in a detail not shown here. Equal values may be shown once. Results filed as inconclusive are left out. A call without a number means that no potency is given here. Active and inactive are the calls of the source. Calls follow the shape of the dose curve; as a rule, active = well fitted cell-killing curve with a large enough effect in the repeat runs; inconclusive = weak or mixed curves, or effect the other way; inactive = flat fitted curve, though single readings scatter.
# Test: qHTS RealTime-Glo MT Cell Viability Assay in HepG2 cells - 40 hour (AID 1224870); also: nearly all actives have a fitted effect of over 50% in size
# Conditions: RealTime-Glo luminescence; series mostly up to 76.8 µM
# Procedure, shortened: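 HepG2 cells mixed with RealTime-Glo MT reagents (NanoLuc plus cell-permeant prosubstrate) were seeded at 600 cells/well, incubated 5 h at 37 C/5% CO2, then pinned with compounds in DMSO; nonlytic luminescence tracked viability during 40 h treatment.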
# Potency is read from the fitted curve at half-maximal effect.
row,SMILES,Potency
1,O=[N+]([O-])c1ccc(Cl)c([N+](=O)[O-])c1,35.2 µM (active) and 17.4 µM (active)
2,CC1(C)C(C(=O)OC(C#N)c2cccc(Oc3ccccc3)c2)C1(C)C (stereo unspecified),inactive
3,CC(C)(c1ccc(OCC2CO2)cc1)c1ccc(OCC2CO2)cc1 (stereo unspecified),inactive
4,CC(C)(O)C#N,inactive
5,CCCCCCCC[N+](C)(CCCCCCCC)CCCCCCCC,9.75 µM (active) and 15.5 µM (active) and 8.71 µM (active)
6,c1ccc2c(c1)Nc1ccccc1S2,inactive
7,O=C(O)CF,inactive
8,C[N+](C)(C)CC(=O)O,inactive
9,CCOP(=S)(OCC)SCn1c(=O)oc2cc(Cl)ccc21,inactive
10,CCC1(c2ccc(N)cc2)CCC(=O)NC1=O (stereo unspecified),inactive
11,N#Cc1c(Cl)c(Cl)c(Cl)c(C#N)c1Cl,19.1 µM (active) and 3.47 µM (active)
12,CCC[CH2][Sn]([Cl])([CH2]CCC)[CH2]CCC,979 nM (active) and 347 nM (active)
13,Oc1ccc(Cl)cc1Cc1ccccc1,inactive
14,C[N+](C)(C)C,inactive
15,CCCCCCCCCc1ccc(O)cc1,inactive
16,COc1ccc(CO)cc1,inactive
17,O=[N+]([O-])c1ccc(Nc2ccccc2)cc1,inactive
18,CC[n+]1c(-c2ccccc2)c2cc(N)ccc2c2ccc(N)cc21,inactive
19,CN(C)c1nc(=O)n(C2CCCCC2)c(=O)n1C,inactive
20,NC(=O)CN1CCCC1=O,inactive
21,C[N+](C)(C)CC(=O)[O-],inactive
22,[CH3][Sn]([Cl])([Cl])[Cl],inactive
23,COC(=O)Nc1nc2ccccc2[nH]1,inactive
24,CC(C)(c1ccccc1)c1ccc(O)c(C(C)(C)c2ccccc2)c1,49 µM (active)
25,CNC(=O)CSP(=S)(OC)OC,inactive
26,C[C@]12CCC(=O)C=C1CC[C@@H]1[C@@H]2CC[C@@]2(C)[C@H]1CC[C@]2(C)O,inactive
